# An excerpt weighted towards active compounds, which were near 7.3% of everything screened.
# SMN2 splice up = qHTS Assay for Enhancers of SMN2 Splice Variant Expression | HEK293 SMN2-luciferase splicing reporter, luminescence, 30-36 h | Potency, µM (titrated, usually from 46.1 µM), most hits filed as activators | actives 2.8% (n = 210,000) | AID 1458, 2008; further: nearly all actives have a fitted effect of over 55% in size
#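 qHTS luciferase splicing reporter: luminescence rises when SMN2 exon 7 is included in transfected HEK293 cells. Compound exposure lasted 30-36 h at 37C, with 4.5 mM final sodium butyrate as control, followed by a ONE-Glo read.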
# ELG1 genotox = qHTS screen for small molecules that induce genotoxicity in human embryonic kidney (HEK293T) cells expressing luciferase-tagged ELG1; HEK293T ELG1-luciferase reporter, luminescence, 16 h; AID 504466, 2011; Potency, µM (highest dose often 46 µM), hits mostly activators; actives 1.3% (n = 330,000); further: nearly all actives have a fitted effect of over 60% in size
#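 HEK293T cells expressing luciferase-tagged ELG1 were exposed to compound or DMSO vehicle for 16 hr at 37 °C and 5% CO2. Luciferase activity was then measured with ONE-Glo after 30 min at room temperature.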
# FLuc counter = qHTS profiling assay for firefly luciferase inhibitor/activator using purifed enzyme and Km concentrations of substrates (counterscreen for miR-21 project). Luciferin 4-monooxygenase (Photinus pyralis), P08659. purified FLuc, Km substrates, luminescence inhibition. Potency, µM (titrated, usually from 57.5 µM), most hits filed as inhibitors. actives 6.9% (n = 360,000); further: nearly all actives have a fitted effect of over 55% in size
# Target sequence (P08659 whole entry, looked up): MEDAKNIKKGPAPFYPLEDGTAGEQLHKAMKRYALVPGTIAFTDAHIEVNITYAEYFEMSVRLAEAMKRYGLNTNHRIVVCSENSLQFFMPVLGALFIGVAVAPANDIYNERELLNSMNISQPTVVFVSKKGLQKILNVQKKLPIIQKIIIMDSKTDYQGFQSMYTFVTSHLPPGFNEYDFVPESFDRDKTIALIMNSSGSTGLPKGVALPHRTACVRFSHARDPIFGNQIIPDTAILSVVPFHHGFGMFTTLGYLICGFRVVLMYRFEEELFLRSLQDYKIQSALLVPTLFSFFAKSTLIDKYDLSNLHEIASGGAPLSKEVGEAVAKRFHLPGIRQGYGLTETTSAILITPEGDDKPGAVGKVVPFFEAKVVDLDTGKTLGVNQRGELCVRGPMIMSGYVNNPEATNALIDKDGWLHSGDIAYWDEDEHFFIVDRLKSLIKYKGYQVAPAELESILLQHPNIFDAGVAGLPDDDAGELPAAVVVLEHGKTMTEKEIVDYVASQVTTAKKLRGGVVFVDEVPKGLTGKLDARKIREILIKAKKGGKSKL
#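 Purified P. pyralis luciferase, 10 nM final, with Km-level 10 uM D-luciferin and 10 uM ATP in 50 mM Tris acetate pH 7.5, 10 mM Mg acetate, 0.01% Tween-20, 0.05% BSA; 6-point qHTS titration about 60 µM downward; luminescence read.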
# NPC1 prom act = qHTS Assay for NPC1 Promoter Activators. Potency, µM (titrated, usually from 9.22 µM), hits mostly activators. AID 485313, 2010. Huh7 NPC1 promoter luciferase reporter, 24 h. actives 2.4% (n = 320,000); further: nearly all actives have a fitted effect of over 60% in size
#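 Compounds in DMSO were transferred onto Huh7 NPC1-luciferase reporter cells pre-incubated 2 h; after 24 h at 37 °C, Amplite reagent was dispensed and luminescence recorded 10 min later.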
# Rab9 prom act = qHTS Assay for Rab9 Promoter Activators | Huh7 Rab9 promoter-luciferase reporter, luminescence, 24 h | Potency, µM (doses to about 9.22 µM), actives largely listed as activators | actives 2.8% (n = 320,000) | AID 485297, 2010; further: nearly all actives have a fitted effect of over 60% in size
#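 Stable Rab9-luc Huh7, 1500 cells/well, 2 h settle; cmpd in DMSO, 24 h, 37 °C/5% CO2; luciferase reagent 10 min RT; luminescence.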
# KinaseGlo FLuc = Counterscreen for Luciferase (Kinase-Glo TM) Inhibition. Kinase-Glo luciferase, ATP luminescence, 8 min. Luciferin 4-monooxygenase (Photuris pensylvanica), Q27757. actives 0.28% (n = 200,000). Potency, µM (titrated, usually from 38.3 µM), actives largely listed as inhibitors; further: nearly all actives have a fitted effect of over 60% in size
#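 Recombinant Kinase-Glo luciferase, 10 uM ATP (linear range), luciferin; imidazole pH 7.2 / KCl / MgCl2 / Tween / BSA buffer; 8 min RT; luminescence.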
# Numbers stand for hits; . = inactive; ? = inconclusive; / = no result shown. The call rests on the fitted dose curve; in most records, active means well fitted curve in the direction sought with a large enough effect; inconclusive means small, poorly fitted or top-dose-only effect, or another doubt; inactive means no such curve, though single readings can be large; an effect the other way counts as inactive or inconclusive.
SMILES,SMN2 splice up,ELG1 genotox,FLuc counter,NPC1 prom act,Rab9 prom act,KinaseGlo FLuc
COC(=O)c1noc(-c2ccc(C)cc2)n1,.,.,11µM,.,.,.
COc1ccc(C(=O)N2c3ccccc3C(C)(c3ccc(Cl)cc3)CC2(C)C)cc1 (centres undefined),.,/,.,/,/,/
COc1cc(C2CC(=O)Nc3ccc4ccccc4c32)ccc1OC(=O)C(C)C (centres undefined),.,/,.,/,/,/
C=CCn1c(-c2cccc(OC)c2)nc2nc3ccccc3nc21,.,.,15.1µM,.,.,.
Cc1ccc(OCC(=O)Nc2cccc(-c3nc4ccccc4s3)c2)cc1,/,/,9.5µM,/,/,/
CC(C)C(=O)NNC(=O)CSc1ncnc2c1cnn2-c1ccccc1Cl,/,.,.,.,.,/
Cc1cc(NC(=O)c2ccccc2F)ncc1NC(=O)c1cccs1,?,.,?,.,.,.
O=C(NCCc1ccccc1)c1cc(-c2ccc(Cl)c(Cl)c2)on1,.,/,.,/,/,/
CC(C)(C)n1ncc2c(=O)n(CC(=O)NCc3ccccc3Cl)cnc21,11.2µM,?,3.01µM,0.398µM,0.398µM,.
CC(=O)Nc1ccc(NC(=O)CC(C)n2ccc(C)n2)cc1 (centres undefined),/,/,.,/,/,/
O=c1oc(CCCO)cc2ccc(/C=C/c3cccc([N+](=O)[O-])c3)cc12,/,4.11µM,?,3.98µM,.,/
COc1ccc(CC(N)C(=O)N[C@H]2[C@@H](O)[C@H](n3cnc4c(N(C)C)ncnc43)O[C@@H]2CO)cc1 (some centres undefined),/,/,/,/,/,.
COc1ccc(Nc2ncnc3onc(C)c23)c(OC)c1,/,/,.,/,/,/
N#CC(C#N)=C1C=CC=CN1/C(=C\c1ccccc1)C(=O)c1cccs1,.,.,19µM,.,.,.
O=C(Nc1ccc2[nH]ccc2c1)c1ccc(F)cc1,/,?,1.5µM,0.4µM,0.5µM,/
CCN(CC)C(=O)CCCOc1ccc(Cl)cc1Cl,.,.,?,3.2µM,?,.
CC(C)Oc1cccc(C(=O)Nc2ccccc2N2CCOCC2)c1,.,.,?,.,.,.
CCOc1ccc(Nc2ccc([N+](=O)[O-])c3nonc23)cc1,/,.,12µM,?,4.47µM,/
COc1ccc2oc(C(=O)NNC(=O)c3ccc(F)cc3)c(C)c2c1,/,?,?,.,.,/
CCN(CC)CCCn1c(-c2ccccc2)nc2c(N3CCOCC3)nc(C)nc21,.,/,/,/,/,.
CC(=O)/C=C/c1ccc(C)o1,.,.,.,.,.,.
CC(C)c1c(C(=O)N/N=C/c2ccc(Cl)cc2Cl)nnn1-c1nonc1N,/,.,6µM,.,.,/
O=C(COc1ccc(Cl)cc1)OCc1cc(=O)n2nc(-c3cccs3)sc2n1,/,/,.,/,/,/
O=C(O)c1ccc(-c2ccccc2Cl)o1,.,.,.,.,.,.
CC(C)N(C(=O)c1cc2c(Cl)nc3ccccc3c2s1)C1CCCCC1,.,/,.,/,/,/
SMILES,SMN2 splice up,ELG1 genotox,FLuc counter,NPC1 prom act,Rab9 prom act,KinaseGlo FLuc
CCN(CCCNC(=O)c1cc2c(=O)[nH]c3ccc(C)cc3c2s1)Cc1ccccc1,.,/,.,/,/,/
Cn1cccc1/C=N/NC(=O)c1ccccn1,/,?,13µM,?,3.5µM,/
O=C(N/N=C/c1ccccc1OC(F)F)c1cc(-c2ccncc2)nc2ccccc12,.,.,?,.,.,.
CC(C)=N/N=c1\scc(C)n1Cc1ccco1,.,.,.,.,.,.
CC(C)(C)c1ccc(S(=O)(=O)NNC(=O)c2cc3ccccc3[nH]2)cc1,/,?,13.5µM,.,.,/
CCc1ccc(C(=O)COC(=O)c2cccs2)cc1,.,4.5µM,0.19µM,2.5µM,1.4µM,?
CCOc1cc2[nH]c(=O)n(CCCCC(=O)N3CCN(c4ccc(OC)cc4)CC3)c(=O)c2cc1OCC,/,/,.,/,/,/
O=C(Nc1cccc(C(F)(F)F)c1)c1c(O)c2ccccc2[nH]c1=O,/,.,.,.,.,/
O=C(Cc1n[nH]c(=O)c2ccccc12)OCC(=O)c1ccc(F)cc1,/,.,.,.,.,/
COc1cccc(OCc2cc(/C=N/NC(=O)c3ccn[nH]3)ccc2OC)c1,.,.,15µM,.,.,.
O=C(Nc1ccc2c(c1)OCO2)c1cnc2n(c1=O)CCS2,13µM,?,?,?,3.2µM,.
CCc1ccc(NC(=O)Cn2c(=O)n(-c3ccc(Cl)c(Cl)c3)c(=O)c3c(C)c(C)sc32)cc1,.,/,.,/,/,/
COc1ccc2c(c1)CCc1c(C(=O)Nc3ccc(OC)c(OC)c3)noc1-2,.,.,2.39µM,.,.,.
O=C1c2cccc3cccc(c23)C(=O)N1CCc1ccccc1,14.1µM,.,13.5µM,.,?,.
CCOc1cccc(/C=C/c2cc(C(=O)O)c3ccccc3n2)c1OC,/,?,1.07µM,2µM,4.47µM,/
Cc1ccc(NC(=O)Nc2ccc(F)cc2)nc1,25µM,.,11µM,?,4µM,.
O=C(CSc1nnc(NC(=O)c2ccccc2)s1)NCC1CCCO1 (centres undefined),/,?,4.3µM,3.5µM,2.8µM,/
COCCCN=Cc1c(-c2ccccc2)[nH]n(-c2nc3ccccc3s2)c1=O,/,.,15.1µM,.,.,/
CC(C)[C@@H](CO)NC(=O)c1ccc2c3n(nc2c1)-c1ccccc1CO3,/,?,1.7µM,0.5µM,?,/
CCc1ccc(NS(=O)(=O)c2ccc3[nH]cc(C(=O)NCCCOC(C)C)c(=O)c3c2)cc1,.,/,.,/,/,/
Cc1nc2nc(NC(=O)C(C)(C)C)[nH]n2c(=O)c1Cc1ccccc1,.,/,.,/,/,/
COc1ccc(/C=N/Nc2nonc2N)cc1OC,.,.,?,.,.,.
COc1ccc(OC)c(N=c2oc3cc(O)ccc3cc2C(N)=O)c1,.,.,21µM,.,.,?
Cc1ccc(S(=O)(=O)N/N=C/c2ccccc2O)cc1[N+](=O)[O-],.,.,15.1µM,.,.,.
O=C(O)c1ccc(N/N=C/C=C/c2ccc([N+](=O)[O-])o2)cc1,/,.,17µM,.,.,/
Cc1cc(C(=O)NC2=NCCS2)cs1,11µM,16µM,8.5µM,2.5µM,1.6µM,.

# Assay outcomes deposited in PubChem by National Center for Advancing Translational Sciences (NCATS).
